Tau fibril FP – tau fibrillization inhibition (FP). 280,000 compounds, 0.39% hits. Potency, µM (series often up to 57.7 µM), inactives show at the top dose activity, negative = inhibition, actives largely listed as inhibitors. P10636. K18 P301L tau heparin fibrillization, Alexa594 FP, 6 h; active = well fitted curve in the direction sought with a large enough effect; inconclusive = small, poorly fitted or top-dose-only effect, or another doubt; inactive = no such curve, though single readings can be large; an effect the other way counts as inactive or inconclusive; note: nearly all actives have a fitted effect of over 55% in size
Target sequence (P10636 561-689 P618L limits assumed): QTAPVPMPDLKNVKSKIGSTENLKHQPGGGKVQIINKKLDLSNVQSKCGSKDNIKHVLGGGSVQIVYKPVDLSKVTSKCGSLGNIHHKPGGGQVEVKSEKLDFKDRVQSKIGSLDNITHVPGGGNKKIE
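Steps: dispense K18 P301L tau (15 uM plus 0.24 uM Alexa 594 tracer, final) in pH 7 sodium acetate; add compound; add heparin (20 uM final); incubate 6 hr, 37 C; add ThT (30 uM final); after 1 hr ambient, read FP.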
Tau fluor cs – counter-screen for tau fibril formation inhibitors | Potency, µM (top dose mostly 57.7 µM), without a hit: at the highest dose activity change, negative = decrease | 280,000 compounds, 0.93% hits | AID 1463 | tau K18 P301L Alexa594 fluorescence, heparin fibrillization; active = well fitted curve in the direction sought with a large enough effect; inconclusive = small, poorly fitted or top-dose-only effect, or another doubt; inactive = no such curve, though single readings can be large; an effect the other way counts as inactive or inconclusive; note: nearly all actives have a fitted effect of over 55% in size
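Human K18 P301L tau (15 uM unlabeled plus 0.24 uM Alexa 594-labeled, final) in 100 mM sodium acetate pH 7 was mixed with compound and 20 uM heparin and incubated 6 hr at 37 C.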
ALDH1A1 inh – blocks purified human ALDH1A1 activity; AID 1030; P00352; Potency, µM (series often up to 75.3 µM), for inactives: top-dose activity, negative = inhibition, hits mostly inhibitors; 220,000 compounds, 7.3% hits; Purified ALDH1A1, NADH fluorescence, propionaldehyde substrate;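 note: plate controls were no enzyme wells and a reference inhibitor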
Tau ThT inhib – blocks human tau fibril formation measured by thioflavin T; P10636; recombinant tau K18 P301L (four-repeat tau fragment), heparin-induced fibrillization, ThT fluorescence; Potency, µM (titrated, usually from 57.4 µM), for inactives: at the highest dose activity, negative = inhibition, actives largely listed as inhibitors; 270,000 compounds, 2.1% hits; active = well fitted curve in the direction sought with a large enough effect; inconclusive = small, poorly fitted or top-dose-only effect, or another doubt; inactive = no such curve, though single readings can be large; an effect the other way counts as inactive or inconclusive; note: nearly all actives have a fitted effect of over 55% in size
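Heparin-induced fibrillization of the P301L-mutant K18 repeat-domain fragment of human tau was followed by ThT binding in quantitative high-throughput format.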
HPGD inh – inhibitors of human 15-hydroxyprostaglandin dehydrogenase (HPGD); purified HPGD, NADH fluorescence kinetic, PGE2 substrate; Potency, µM, inactives show at the highest dose activity change, negative = inhibition, most hits filed as inhibitors; AID 894; 150,000 compounds, 4.3% hits; P15428
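NADH formation kinetics: reaction with 30 uM PGE2 and 1 mM NAD+ (final), 20 nM enzyme, Tris-HCl pH 8 with Tween 20, after 15 min compound preincubation at room temperature. Fluorescence change, last versus first of five reads.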
JMJD2E inh – JMJD2E (human) inhibition | JMJD2E catalytic domain, FDH-coupled NADH fluorescence (FDH is formaldehyde dehydrogenase) | Potency, µM (top dose mostly 57.1 µM), without a hit: top-dose activity change, negative = inhibition, usual class: inhibitors | B2RXH2 | 230,000 compounds, 1.6% hits;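 note: 0% = wells with enzyme and -100% = buffer wells without enzyme; nearly all actives have a fitted effect of over 50% in size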
Target sequence (B2RXH2 1-337 limits assumed): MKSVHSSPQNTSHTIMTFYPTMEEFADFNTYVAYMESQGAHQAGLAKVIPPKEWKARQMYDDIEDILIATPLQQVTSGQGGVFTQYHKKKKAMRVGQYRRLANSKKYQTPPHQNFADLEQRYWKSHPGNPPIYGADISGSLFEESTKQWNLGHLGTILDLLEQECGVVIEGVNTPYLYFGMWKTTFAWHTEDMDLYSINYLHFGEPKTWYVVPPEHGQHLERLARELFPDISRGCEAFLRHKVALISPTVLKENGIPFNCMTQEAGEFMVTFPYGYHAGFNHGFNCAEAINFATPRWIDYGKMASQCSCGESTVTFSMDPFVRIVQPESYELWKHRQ
* hit, by the source's call; u = inconclusive; x = not tested or not shown; [ ] = another dose, or the depositor's remark. This is a sample that favours compounds with a hit; in the whole collection about 9.9% have one here. Unless noted, calls come from the whole dose curve; as a rule, active = well fitted inhibition curve with a large enough effect (not every such curve was filed as active); inconclusive = small, poorly fitted or top-dose-only effect, or another doubt; inactive = no such curve, though single readings can be large or run the other way. Unless noted, % is set by controls: 0 for no effect and ±100 for the full control effect; potency is the fitted concentration of half-maximal effect.

SMILES	Tau fibril FP	Tau fluor cs	ALDH1A1 inh	Tau ThT inhib	HPGD inh	JMJD2E inh
CCn1c(CSc2ncccn2)nnc1SCC(=O)N1CCc2ccccc21	5%	0%	20µM*	-6%	-14%	8%
CCOC(=O)c1c(C)[nH]c(C(=O)CSc2ccccc2)c1C	4%	4%	-3%	-2%	x	-5%
O=[N+]([O-])c1cc(S(=O)(=O)C(F)(F)F)ccc1Sc1nc2ccccc2[nH]1	-14%	13µM*[quencher]	8%	25µM*	-3%	8%
Cc1ccc(-n2nnnc2CCl)cc1	0%	-4%	22µM*	-4%	x	5%
COc1ccc(C(=O)C2CCCN(Cc3ccc4nonc4c3)C2)c(OC)c1 (stereo not given)	7%	-10%	u	-12%	x	-3%
C=CC[n+]1ccc(/C=C2\C=Cc3cc(C)ccc3N2CC)c2ccccc21	32µM*	-18%	u	3.2µM*	x	3.2µM*
Nc1cc(N2CCCC2)c(Cl)cc1[N+](=O)[O-]	0%	-26%	u	16µM*	x	-3%
O=C(c1ccc(Cl)cc1)N1CCC(O)(CSc2ccccc2)CC1	7%	-15%	1.4µM*	-15%	-3%	6%
O=C(NCCC(c1ccccc1)c1ccccc1)c1ccc(Br)o1	-5%	-21%	u	u	14µM*	2%
Cn1cc([N+](=O)[O-])c(C(=O)Nc2nc(-c3ccc(Cl)cc3)cs2)n1	7%	13µM*[quencher]	u	u	-16%	-1%
C=CCc1ccccc1OCCn1ccnc1	8%	4%	-18%	-1%	-15%	-23%
COC(=O)c1cc(=O)c(O)c2c(O)c(O)ccc2c1	7.9µM*	u	11µM*	3.5µM*	7.9µM*	8.9µM*
O=C(NCC(c1ccc(Cl)cc1)N1CCCCC1)c1ccccc1F (stereo not given)	-5%	-17%	x	-10%	x	x
S=C(NCc1ccco1)Nc1ccc(Cl)cc1	-2%	-9%	u	-1%	18µM*	2%
CC(=O)c1ccc(Oc2ccc(C(C)=O)cc2)cc1	-2%	-2%	9%	u	u	2%
O=C(NC1CC1)C1=C[C@H](c2c[nH]c3ccccc23)C[C@H](OCCCCO)O1	0%	2%	x	-4%	x	u
CC1(C)CC(=O)C2=C(C1)N(c1ccccc1)C(=O)C2(O)C(F)(F)F (stereo not given)	-9%	2%	6%	3%	-7%	3%
COc1ccc(OC)c(NC(=O)c2cc3c(n(-c4ccc(Cl)cc4)c2=O)CC(C)(C)CC3=O)c1	-6%	0%	x	6%	x	x
CC1SC2(NC1=O)C1CC3CC(C1)CC2C3 (stereo not given)	-1%	-2%	-1%	0%	x	4%
COc1ccc(N2CCC(CNC(=S)Nc3cccc(C)c3)C2)cc1 (stereo not given)	10%	14µM*[quencher]	25µM*	u	-9%	u
O=c1c(-c2ccc(Cl)cc2)[n+]([O-])c2ccccc2n1O	2%	2%	-11%	-2%	-14%	-12%
CCCCCCCCC(=O)NCCOc1ccc(OC)cc1	12%	3%	4%	-5%	1%	-2%
O=C(NC(=S)NNS(=O)(=O)c1ccccc1)c1cccnc1	u	-12%	u	-18%	x	7%
O=C(CCC1CCCCC1)NCc1cccs1	5%	-12%	-7%	-6%	10µM*	1%
CC1Cc2ccccc2N1C(=O)CSc1ccccc1 (stereo not given)	1%	-5%	18µM*	2%	-22%	-3%
SMILES	Tau fibril FP	Tau fluor cs	ALDH1A1 inh	Tau ThT inhib	HPGD inh	JMJD2E inh
Cc1ccc(SCC(=O)N2c3ccccc3Sc3ccccc32)cc1	-9%	-16%	3.5µM*	1%	-22%	3%
CC(C)c1nc(SCC(=O)c2ccc(F)cc2)c2ccccc2n1	u	-22%	20µM*	u	x	-19%
N#Cc1ccc(CSc2nc(-c3cccs3)c3c(c2C(=O)O)CCCC3)cc1	x	x	u	x	18µM*	x
C/C=N/NC(=O)CCNC(=O)c1ccccc1	9%	-17%	-3%	-12%	-9%	4%
Cc1ccc(Cl)cc1NS(=O)(=O)c1c(C)[nH]c(=O)[nH]c1=O	-5%	-8%	-4%	-9%	-2%	-2%
COc1ccccc1N(CC(=O)Nc1cc(C)cc(C)c1)S(C)(=O)=O	-7%	-10%	x	4%	x	x
Cc1nn(Cc2ccccc2)c(Cl)c1C(=O)OCc1nnc(-c2ccccc2)o1	12%	-7%	2%	-11%	13µM*	-4%
O=C(N/N=C/c1ccc(F)cc1)c1ccc(Br)cc1	1%	-6%	4%	-23%	-8%	-3%
Cc1ccc(NC(=O)C(OC(=O)c2ccc(F)cc2)c2ccccc2)cc1Cl (stereo not given)	u	u	-10%	-1%	-22%	11%
CSC1=NS(=O)(=O)c2c(C)nn(C)c2S1	u	-20%	x	16µM*	x	3.5µM*
CNC(=O)C(Sc1nc(C)nc2c1oc1ccccc12)C(C)=O (stereo not given)	2%	-8%	13µM*	-1%	-24%	-5%
Cc1cccc(N2CCN(C(=O)CN3CCSc4ccccc43)CC2C)c1 (stereo not given)	-1%	-30%	x	u	x	x
O=C(/C=C/c1ccccc1)NCCSCc1ccccc1Cl	6%	-26%	2.2µM*	-14%	10µM*	-8%
Cn1c(CSc2nc3ccccc3s2)nnc1SCC(=O)NCCCN1CCOCC1	-9%	-4%	11%	-5%	-5%	4%
Cc1ccc(/C=C/C(=O)NCc2ccc(S(N)(=O)=O)cc2)o1	u	-16%	1.8µM*	25µM*	x	-7%
O=C(NC(=S)Nc1ccc(N2CCOCC2)cc1)c1cncc(Br)c1	2%	-12%	u	u	18µM*	-14%
CCOC(=O)C1=C(C)NC2=C(C(=O)CC(C)(C)C2)C1c1ccc(N(C)C)cc1 (stereo not given)	-4%	-21%	u	-20%	-5%	u
Fc1ccc(-n2ncc3c(Nc4cccc(Cl)c4)ncnc32)cc1	10µM*	u	x	u	x	x
O=C(c1cc2ccccc2oc1=O)N(Cc1cccs1)Cc1cccs1	-9%	-14%	11µM*	-16%	-21%	-1%
CC(=O)N(Cc1c(C)nn(-c2ccccc2)c1Cl)c1ccc(Cl)cc1	0%	-5%	-3%	-7%	-2%	7%
Cc1cc(O)c2c(c1O)C(=O)c1c(O)cc(C)c(O)c1C2=O	-15%	-27%	-8%	u	-14%	u
O=C(c1cc(F)ccc1F)C1CCCN(C(=O)CCN2CCCCO2)C1 (stereo not given)	-8%	-12%	4%	-7%	x	u
